PubChem BioAssay
Values without a mark were called inactive. Active and inactive are the calls of the source.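 The calls were made as follows, unless noted: active = mean inhibition over 43.08%, the solvent-only control mean plus 3 SD; inactive = the rest.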

Assays:
[1] = biological target: Nuclear receptor coactivator 3 (Homo sapiens) (UniProt Q9Y6Q9); test: SRC3 coactivator transcriptional activity inhibitors, confirmation, cell-based, luminescence, quadruplicate (AID 588792); settings: HEK293 GAL4-SRC3 luciferase reporter, at 3.6 µM, active compounds read high;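 also: 0% = DMSO treated cells and 100% = gossypol at 36 µM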
Nuclear receptor coactivator 3 (Homo sapiens), sequence (Q9Y6Q9 whole entry, looked up, the tested form may be a part): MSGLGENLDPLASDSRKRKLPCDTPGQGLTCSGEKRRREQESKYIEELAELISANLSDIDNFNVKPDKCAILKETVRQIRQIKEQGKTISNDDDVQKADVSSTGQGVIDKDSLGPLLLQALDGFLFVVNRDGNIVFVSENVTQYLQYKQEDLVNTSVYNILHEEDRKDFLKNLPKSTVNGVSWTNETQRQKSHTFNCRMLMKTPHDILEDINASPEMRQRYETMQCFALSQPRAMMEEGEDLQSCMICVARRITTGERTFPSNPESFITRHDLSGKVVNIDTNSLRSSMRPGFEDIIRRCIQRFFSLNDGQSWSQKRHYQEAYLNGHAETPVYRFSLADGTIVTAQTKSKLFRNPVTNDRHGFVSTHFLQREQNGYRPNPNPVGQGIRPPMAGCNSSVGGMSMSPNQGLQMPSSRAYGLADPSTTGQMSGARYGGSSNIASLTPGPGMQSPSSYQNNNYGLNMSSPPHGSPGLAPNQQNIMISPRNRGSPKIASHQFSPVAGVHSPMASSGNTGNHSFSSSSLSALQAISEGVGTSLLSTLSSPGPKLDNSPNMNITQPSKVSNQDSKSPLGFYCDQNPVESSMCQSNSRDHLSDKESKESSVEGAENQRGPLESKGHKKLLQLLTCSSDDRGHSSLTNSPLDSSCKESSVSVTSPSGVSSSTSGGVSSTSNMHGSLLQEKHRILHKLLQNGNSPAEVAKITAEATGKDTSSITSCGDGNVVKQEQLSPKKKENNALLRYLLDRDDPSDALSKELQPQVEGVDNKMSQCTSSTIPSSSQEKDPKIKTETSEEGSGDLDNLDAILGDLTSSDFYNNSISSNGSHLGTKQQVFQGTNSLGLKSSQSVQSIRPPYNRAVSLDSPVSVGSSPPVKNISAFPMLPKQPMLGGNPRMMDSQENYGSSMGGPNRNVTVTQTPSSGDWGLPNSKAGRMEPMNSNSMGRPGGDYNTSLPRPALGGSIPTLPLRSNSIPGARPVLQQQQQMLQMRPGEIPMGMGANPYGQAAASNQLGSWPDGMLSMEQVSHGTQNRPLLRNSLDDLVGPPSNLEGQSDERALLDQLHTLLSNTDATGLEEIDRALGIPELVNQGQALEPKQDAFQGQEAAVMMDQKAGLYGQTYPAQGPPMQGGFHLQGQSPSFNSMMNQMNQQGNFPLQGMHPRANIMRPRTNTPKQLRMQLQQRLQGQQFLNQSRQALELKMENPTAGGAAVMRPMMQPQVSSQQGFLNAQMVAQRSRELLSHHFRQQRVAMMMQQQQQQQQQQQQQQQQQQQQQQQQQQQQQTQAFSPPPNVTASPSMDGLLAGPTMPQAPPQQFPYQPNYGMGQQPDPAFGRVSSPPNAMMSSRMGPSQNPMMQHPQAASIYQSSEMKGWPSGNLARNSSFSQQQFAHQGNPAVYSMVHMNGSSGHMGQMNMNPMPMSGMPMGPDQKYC

[2] = system: transactivating tegument protein VP16 (Human herpesvirus 1), Gal4-VP16 luciferase reporter; test: VP16 transactivation inhibitors, counter-screen for SRC3 inhibitor project, cell-based, luminescence, high throughput (AID 588794; in the data active = inhibition above about 30%); settings: mammalian cells, VP16-driven luciferase reporter luminescence; at 3.6 µM; active compounds read high

Row | SMILES | inhibition [1] | inhibition [2]
1 | Cc1noc(C)c1COC(=O)c1cc(F)c(F)cc1Cl | 2.84% | 1.74%
2 | Cc1cccn2c(CNCC3(c4ccccc4)CCCC3)c(C(=O)N3CCOCC3)nc12 | 7.17% | 6.26%
3 | Cn1c(=O)n(C)c2cc(NS(=O)(=O)c3ccc(C(C)(C)C)cc3)ccc21 | 16.6% | 14.9%
4 | CCCC(=O)NC(c1ccc(C(C)C)cc1)c1ccc2cccnc2c1O (stereo unspecified) | 74.5% (active) | 73.2% (active)
5 | Cc1[nH]nc(-c2ccc(O)cc2O)c1Oc1ccccc1 | 3.77% | 10.3%
6 | Clc1ccc(-c2c[n+](Cc3ccc(Cl)cc3Cl)c3n2CCCCC3)cc1 | 6.98% | 10.8%
7 | O=C(NNc1ccccc1)c1ccc(Cl)c(Cl)c1 | 19.8% | 58.7% (active)
8 | Nc1ccccc1SCC(=O)Nc1nc(-c2ccccc2)cs1 | 25% | 48.4% (active)
9 | N#CCc1c[nH]c2ccc([N+](=O)[O-])cc12 | 24% | 20%
10 | O=[N+]([O-])c1cc(S(=O)(=O)NCCN2CCOCC2)ccc1Sc1nnnn1-c1ccccc1 | 12.9% | -10.3%
11 | C/C(=N\NC(=O)C1COc2ccccc2O1)c1ccccn1 (stereo unspecified) | -12.8% | 19.6%
12 | Cc1ccc(-c2nc(CS(=O)CC(=O)NCCCN3CCN(Cc4ccccc4)CC3)c(C)o2)cc1 (stereo unspecified) | 20.1% | 8.49%
13 | CCOCc1c(C(=O)NC2=Nc3ccccc3NC(CC)=C2C(=O)OCC)oc2ccccc12 | 1.38% | -11.3%
